Measured values: the supplement of paper PMC10105736
Values without a mark were called inactive.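 Rule for the calls: active = MAPPIT score above the 99th percentile of random reference set scores in the same batch; inactive = at or below it.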

Assays:
Experiment in all cases: MAPPIT interaction score (arbitrary units); higher = stronger binary interaction signal, active = hit call of the paper
CG10465 = conditions: MAPPIT configuration: N-N; pair source set: Curagen_high_conf
CG10483 = conditions: MAPPIT configuration: N-N; pair source set: DPIM
CG4847 = conditions: MAPPIT configuration: N-N; pair source set: DPIM
twin = conditions: MAPPIT configuration: N-N; pair source set: DPIM
CG10874 = conditions: MAPPIT configuration: N-N; pair source set: Lit-BS-16
RpL38 = conditions: MAPPIT configuration: N-N; pair source set: Curagen_high_conf
bond = conditions: MAPPIT configuration: N-N; pair source set: Curagen_low_conf
CG10026 = conditions: MAPPIT configuration: N-N; pair source set: Finley_Y2H
CG10918 = conditions: MAPPIT configuration: N-N; pair source set: Finley_Y2H
CG10841 = conditions: MAPPIT configuration: N-N; pair source set: screen_2
CG10510 = conditions: MAPPIT configuration: N-N; pair source set: Finley_Y2H
CG31111 = conditions: MAPPIT configuration: N-N; pair source set: DPIM
CkIIbeta = target: CkIIbeta
Pkc98E = conditions: MAPPIT configuration: N-N; pair source set: Finley_Y2H
CG11149 = conditions: pair source set: RRS
CG14323 = conditions: MAPPIT configuration: N-N; pair source set: RRS
CG34268 = conditions: MAPPIT configuration: N-N; pair source set: RRS
CG10444 = conditions: MAPPIT configuration: N-C; pair source set: screen_3
CG10013 = conditions: MAPPIT configuration: N-N; pair source set: DPIM
CG10616 = conditions: MAPPIT configuration: N-N; pair source set: Finley_Y2H
CG10336 = conditions: MAPPIT configuration: N-C; pair source set: screen_3
Gint3 = conditions: MAPPIT configuration: N-N; pair source set: Lit-BM-16
ZnT63C = conditions: MAPPIT configuration: N-N; pair source set: DPIM
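Note: HEK293T cells with Epo stimulation, STAT-responsive firefly luciferase reporter, fold induction versus unstimulated cells divided by the larger fold induction of two negative controls lacking either bait or prey.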

B1: AnxB11 (protein)
chain: MYPFGSGMPSHPPTSTNHHEPPRAPFGAGWVPPMQQNSPYPPPSQPHPHSQPSSQMHPQQHQQYPGGAPAPYPPMSAPYPSAAPSYPPYPTSNPYPAQYAPPAHNHYQQPSVSNSPYPADRGYTPAMTAGYDAGYGYGNGQGHGQGHGHGQGHGHGHGQGHEYGHGYGQGYGHGQGHGNGQGHAHRSLPAHREGTPTVVPAANFDAVKDAHDLRKAMKGFGTDEDALINIICRRSNEQRQEIQRQFKTHFGKDLIEDIKSETSGNFEKLLVGLLRPIVDYYCAELNDAMAGLGTDEEVLIEILCTLSNMEINTIKNQYLRLYGAHLESELKSETSGNFKRLLTSLCTAARDESGRVDPVAAKNDARELLKAGELRVGTDESMFNMILCQRNYQQLKLIFQEYEGMTGHSLEKAIKKEFSGDVMEGLIAIYRCVTNKAEYFASRLHKAMAGIGTNDTQLIRVIITRSEIDMTDIKVAFERLYGKSLKSWIKGDTSGHYKHALYALVGEQRSS
In the case of B1, the MAPPIT interaction score (CG10465) is reported as 0.12.

B2: CG1785 (protein)
chain: MTAVEPATKKKRISKKNKSAWRKTDIQDVEQFLEDQRQEERVGTFADKQDEDLFVVDSSLPKTKATVLSVKQKRKLNAKKPMRSYQALENTSKVQDPIAKRNHVRQKKNGRNIELEVCNPTKPRHRQANSDRAQYYVKLEQRLADKKNKKLDVEKDIWQEVDFRDEIPGLKDEKGWISRELALHTAGNIGKKVVKTHASLHHKTTKAKKFELPHPGMSYNPAPEDHQALIDQVVEREEGIIKKEQHLKRVTTSMFSKVTPEERDRRRLNEMSQGMDEEEGSELDEDVQTNGKKKEDDDEKPYHTINAPVENKKKSKQARRNELKQKELARQTELKRKLKQQTADLIRIKSIRHELDDEEEDLNDLKKRRKQRAEKAKFEPKRLGRHKFEEPDLDVNLPEDIAGNLRNVKTESSLLKDRFHTLQRNNMLPTTKLVSRKKSKVKRFERNSHKEPGVSYNDLKERRRAAAAAAKATANIKI
Work on B2 yielded an MAPPIT interaction score (CG10483) of 0.068, an MAPPIT interaction score (CG4847) of 0.0294 and an MAPPIT interaction score (twin) of -0.15.

B3: gus (protein)
chain: MGQKISGGVKTVSRNDSQSTFKPIIPRELQADFVKPARIDILLDMPPASRDLQLKHSWNSEDRSLNIFVKEDDKLTFHRHPVAQSTDCIRGKVGLTKGLHIWEIYWPTRQRGTHAVVGVCTADAPLHSVGYQSLVGSTEQSWGWDLGRNKLYHDSKNCAGVTYPAILKNDEAFLVPDKFLVALDMDEGTLSFIVDQQYLGIAFRGLRGKKLYPIVSAVWGHCEITMRYIGGLDPEPLPLMDLCRRTIRQKIGRTNLEEHIQQLQLPLSMKTYLLYKNRR
B3 gave an MAPPIT interaction score (CG10874) of 0.809, an MAPPIT interaction score (RpL38) of 0.363 and an MAPPIT interaction score (bond) of 0.0719.

B4: CG7218 (protein)
chain: MNATLNSAGGKRQLRFRGDVTGSRVEELHHQQQEEQKQKAPLAQDDVAATPTATPAAGSAQQRLQSGTAETCTNTFYDFFKVEMTRGYMLEHDEERYSARRQKIYSFMRIPRDLERFMVYGIMQCADSFLYIHTFLPVRFVMAVWALVSRTVARIFRLRSSGQRLLSPAEICDLLKGVIWMTVTLIMLLVDTNRVYHIIKSQSIIKLYIFYNMLEVGDRLLSAFGQDTIDALFWTATEPKNSKREHFGVLTHVLFTLIYVFLHSGLIMFQATCLNVAVNSNNKGLLTIMISNNFVELKGSVFKKFDKNNLFQLTCSDVRERFHLSVLLFIVVIQTMKEFDWSITQFCVMLPDCFAVLFTEILIDWVKHAFITRFNELPESIYREYTTSLAYDMTQTRQKHAFSDHSDLVARRMGFIPFPLAVVLIKAIYTAVSFENLAAWLLFLLAYLFAMGLRICLTICALGKACKLMKEHQTERNSSTPSSMTNVPVIGAAAPVSAAATGGQNHNNNNNNNNNSISIGSKPAQVTTLLTPPSAGHLDVSKNFSRTSIASTSTPKKAVSEQELDVTNSLELGATALFSNSDVDLDDVCLNEQVTNTNTSSAVQEVYQEQDLVRSQPDLMLLNNSGDGVTSAKAKKATQRLPKRTHKRSESEPGMPSMVEKGGAAGIAGGNQTTQL
B4 gave an MAPPIT interaction score (CG10026) of 1.47.

B5: Fer2LCH (protein)
chain: MKFFVALALFACLGSLALAKDDEYCQNTVITACSTSAFSANSICNARFAGIDHIEPEIQSYINANLAKSYDYLLLATHFNSYQKNRPGFQKLYQGLSDRSFEDSIALIKQVTRRGGIVDFNTRHESSGSVSTKRGTLEVDELHSLALALDTEKQLATGATHVHSRATHATDAERDPELAHYFEENFLGKQAESVRKLSGYANDLAKLMKVPDPSLSVYLFDEYLQKQ
B5 was tested, and the MAPPIT interaction score (CG10918) was 0.0432.

B6: mxt (protein)
chain: MAHTHLGRAVKNIEAPRPLKTQSRSSLKNSYLVIEELIQLIDNVTVGLQSCNTTPESITLLLHNLRVHGPQLEAVSKDTLDRAFVVFRNASQDERLNITTRLKLLELIELRAKSWDNDDTIAYYKSKQQISNVELPSEYQYDAGVQPGAFSTSPTFGVSGGVGGVNDGAAAAAAAVFNAASAAAAAQAAAIAAVGTSNQQHMLLPPGEVIRNSGKFPKPTKIPGKTYCKDEVVIRNADSGKVMGIKGRRVHMIEELSETIISFQRVNPGAKERLVQITGPAEDKINYAKQLMEDTIRRNASPVRLEPAPAVGGSCSSLNSSNSDDAIVQPRTPTGSSLANRLSFNSAQNFMTATAAAQQISQQMHHQTHHLQHQQQQQVAAVAAAAAAAAHAQATAAAGKVLRPNQQLLMHSYSTNDASVGEYKFTVNVGQHLIKITGDCCELVRVAKLVLDDYFSSSEFLASIEAGAAFDGTSLVTTPSTPLPGAGPPQFWLPGTDSGIGLNCVVSSSANNNGEGDDEVFAEPSNGGSSTSNQNGLARSRRSHFSRKESTPETKGAREKGDLDDLAGTNSLKSNASRVSYDIEHLLYYSMSPHSWTLPTDWQKMQETAPSILRNKDLQDESQRFDGDKYLASIKTAAKRDIVAADEVETLDE
Binder B6 has an MAPPIT interaction score (CG10841) of 0.671.

B7: CkIIalpha (protein)
chain: MTLPSAARVYTDVNAHKPDEYWDYENYVVDWGNQDDYQLVRKLGRGKYSEVFEAINITTTEKCVVKILKPVKKKKIKREIKILENLRGGTNIITLLAVVKDPVSRTPALIFEHVNNTDFKQLYQTLTDYEIRYYLFELLKALDYCHSMGIMHRDVKPHNVMIDHENRKLRLIDWGLAEFYHPGQEYNVRVASRYFKGPELLVDYQMYDYSLDMWSLGCMLASMIFRKEPFFHGHDNYDQLVRIAKVLGTEELYAYLDKYNIDLDPRFHDILQRHSRKRWERFVHSDNQHLVSPEALDFLDKLLRYDHVDRLTAREAMAHPYFLPIVNGQMNPNNQQ
Binder B7 has an MAPPIT interaction score (CG10510) of 0.0158, an MAPPIT interaction score (CG31111) of 0.429 and an MAPPIT interaction score (CkIIbeta; MAPPIT configuration: N-C, pair source set: Lit-BM-16) of 3.22. For the same binder, the MAPPIT interaction score (CkIIbeta; MAPPIT configuration: N-N, pair source set: Lit-BM-16) was 4.3 (active), the MAPPIT interaction score (CkIIbeta; MAPPIT configuration: N-N, pair source set: screen_1) was 4.3 (active) and the MAPPIT interaction score (Pkc98E) was 0.257.

B8: wuho (protein)
chain: MCTTISFAEPEIVLGHGRRVLFVNPDDLQIFKEIELPPDLGLKGHTSQSQESCTAAAAASTATAASGQAPGGKEQQLANQPEEGGTSASASGLGCATSTSVQNVAYSPDGQLLAVTTSGKQKALLLYRSRPENARLLSARPLARASSALRFCSDSSSILVTDKTGDCYQYDCVEVEAPPRLLLGHLSVVYDILWSEDQQHIITCDRDDKIRVTNYPATFDIHSYCLGHREFVSGLALLTEQHIASASGDKTLRVWNYIQGKELLQHELPAPAVRLLVRQLEPEKVFQAAVLFYEHVDALGLYRLERSSDDTWSVTATQLVCAEAGSWSISNFTLTSDRIYITGAENERLSLRVYDIATGQPASSGVPEGWLKMVLDGLGANEEGAPPFIPEDLSVWFKKRFDNVSDYLERKKRRIEEQQQQKCG
In the case of B8, the MAPPIT interaction score (CG11149; MAPPIT configuration: N-C) is reported as 0.206, the MAPPIT interaction score (CG11149; MAPPIT configuration: N-N) is reported as -0.175 and the MAPPIT interaction score (CG14323) is reported as 0.00913. For the same binder, the MAPPIT interaction score (CG34268) was 0.0545.

B9: IM18 (protein)
chain: MKLIALCCLLLLGLLGFLAAPGVASPSRHTGPGNGSGSGAGSGNPFRSPSSQQRPLYYDAPIGKPSKTMYA
B9 showed an MAPPIT interaction score (CG10444) of 0.79.

B10: Ns1 (protein)
chain: MALKRLKTKKSKRLTGRLKHKIEKKVRDHNKKERRAAKKNPKKGSKKQKLIQIPNICPFKDDILKEVEEAKQRQEAERLARREAFKAEREQNKFKTLESMVEDADMRSTVHGIMHENDAQDQDEKKYKNAVTKEQSLKQYFKEFRKVIENADVVLEVVDARDPLGTRCNEVERAVRGAPGNKRLVLVLNKADLVPRENLNNWIKYFRRSGPVTAFKASTQDQANRLGRRKLREMKTEKAMQGSVCIGAELLMSMLGNYCRNKGIKTSIRVGVVGIPNVGKSSIINSLTRGRSCMVGSTPGVTKSMQEVELDSKIKLIDCPGIVFTSGGENSHAVLKNAQRVGDVKDPFTIAESVLKRASKEYFCTMYDITNYDTFEEFFAKKAARMGKFLKKGVPDVVAAARSVLNDWNTGKIKYCTQPPEVQEGQSVHISASIVHSEAREFDVENFESMETEILEHCAVKTDDIMEITSTGPLEIRQPREEAEPADKITASLVIDEKEKPAKGRKRKLDEEKEKVDPSLLLEENQSLNKGIKQMQKLKKKQNVRNEKKISKITDVLDSFSLGPSSSKAEKYDFDEDYVIE
With B10 the MAPPIT interaction score (CG10013) was -0.155.

B11: wbl (protein)
chain: MMHILVTLLLVAIHSIPTTWAVTCTGCVDLDELSFEKTVERFPYSVVKFDIAYPYGEKHEAFTAFSKSAHKATKDLLIATVGVKDYGELENKALGDRYKVDDKNFPSIFLFKGNADEYVQLPSHVDVTLDNLKAFVSANTPLYIGRDGCIKEFNEVLKNYANIPDAEQLKLIEKLQAKQEQLTDPEQQQNARAYLIYMRKIHEVGYDFLEEETKRLLRLKAGKVTEAKKEELLRKLNILEVFRVHKVTKTAPEKEEL
B11 showed an MAPPIT interaction score (CG10616) of -0.151.

B12: TER94 (protein)
chain: MADSKGEDLATAILKRKDRPNRLIVEEAQNDDNSVVSLSQAKMDELQLFRGDTVILKGKRRKETVCIVLSDDTCPDEKIRMNRVVRNNLCVHLSDVVSVQSCPDVKYGKRVRILPIDESTEGVTGNLFEIYLKPYFLEAYRPIHMGDNFIVRAAMRPIEFKVVLTDPEPYCIVAPETVIFCDGDPIKREEEEESLNAVGYDDIGGCRKQLAQIKEMVELPLRHPSLFKAIGVKPPRGILMYGPPGTGKTLIARAVANETGAFFFLINGPEIMSKLAGESESNLRKAFEEAEKNSPAIIFIDEIDAIAPKRDKTHGEVERRIVSQLLTLMDGMKKSSHLIVMAATNRPNSIDPALRRFGRFDREIDIGIPDATGRLEVLRIHTKNMKLHDDVDLEQIAAESHGHVGADLASLCSEAALQQIREKMDLIDLEDDKIDAEVLASLAVTMENFRYAMTKSSPSALRETVVEVPNTTWTDIGGLESVKKELQELVQYPVEHPDKFLKFGMQPSRGVLFYGPPGCGKTLLAKAIANECQANFISVKGPELLTMWFGESEANVRDIFDKARSAAPCVLFFDELDSIAKARGGNVGDAGGAADRVINQILTEMDGMGAKKNVFIIGATNRPDIIDPAILRPGRLDQLIYIPLPDDKSREAILKANLRKSPLAKEVDLTYIAKVTQGFSGADLTEICQRACKLAIRQAIEAEIRREKERAENQNSAMDMDEDDPVPEITSAHFEEAMKFARRSVSDNDIRKYEMFAQTLQQSRGFGQNFRFPGQTGNTSGSGNNLPVNSPGDNGDDDLYS
B12 was tested, and the MAPPIT interaction score (CG10336) was 2.12, the MAPPIT interaction score (Gint3) was 1.48 and the MAPPIT interaction score (ZnT63C) was -0.374.
